In PubChem BioAssay (EPA / NIEHS):
Results filed as inconclusive are left out. The source made the active and inactive calls. Rule for the calls, unless noted: active = hit-call score of the fitted dose curve at least 0.9, where 1 is the maximum; inconclusive = response in the unintended direction; inactive = score below 0.9.

Columns and labels:
[1] = target: Bile acid receptor (Homo sapiens) (UniProt Q96RI1); test: ATG_FXR_TRANS: Attagene TRANS-FACTORIAL HepG2 Assay for Farnesoid X Receptor (FXR) (AID 2282979); conditions: HepG2 Attagene TRANS FXR-GAL4 reporter transcription;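 note: hits raise reporter mRNA above DMSO so AC50 marks FXR activation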
Method in brief: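 HepG2 cells transiently transfected with reporter constructs in which a chimeric FXR-GAL4 protein drives a GAL4-UAS reporter; 24 h compound exposure. Reporter mRNA measured by RT-PCR, FAM labelling, HpaI digestion and capillary electrophoresis; gain-of-signal versus DMSO.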

[2] = target: Oxysterols receptor LXR-alpha (Homo sapiens) (UniProt Q13133); test: ATG_LXRa_TRANS: Attagene TRANS-FACTORIAL HepG2 Assay for human Liver X Receptor alpha (LXRa) (AID 2282980); conditions: HepG2 Attagene TRANS reporter, LXRa transactivation
Method in brief: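 HepG2 cells were transiently transfected with multiplexed reporter units driven by chimeric LXRa–GAL4 fusion proteins, then dosed for 24 h. Reporter mRNA was quantified by RT-PCR, fluorescent labelling and capillary electrophoresis; gain of signal fitted against DMSO baseline.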

[3] = target: Oxysterols receptor LXR-beta (Homo sapiens) (UniProt P55055); test: ATG_LXRb_TRANS: Attagene TRANS-FACTORIAL HepG2 Assay for human Liver X Receptor beta (LXRb) (AID 2282981); conditions: HepG2 Attagene TRANS GAL4-LXRb reporter, mRNA
Method in brief: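 In this TRANS format, exogenous chimeric NR-Gal4 protein activity, not endogenous factors, drives reporter expression in transfected human HepG2 cells. Exposure lasted 24 h; reporter mRNA was read by fluorescent capillary electrophoresis.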

[4] = ATG_M_06_TRANS: Attagene TRANS-FACTORIAL HepG2 Assay for M06 Transcription Factor (Internal Marker) (AID 2282983); conditions: HepG2 Attagene TRANS M06 internal marker reporter
Method in brief: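 HepG2 cells transiently transfected with multiplexed GAL4-UAS reporter transcription units; after 24 h compound exposure, reporter mRNA measured by RT-PCR, FAM-labelled primer extension, HpaI digestion and capillary electrophoresis. Gain-of-signal fitted versus DMSO baseline; background control readout.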

[5] = ATG_M_32_TRANS: Attagene TRANS-FACTORIAL HepG2 Assay for M32 Transcription Factor (Internal Marker) (AID 2282984); conditions: HepG2 Attagene TRANS M32 internal marker reporter
Method in brief: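 Human hepatoma HepG2, transient MRTU transfection, 24 h treatment. RNA → RT-PCR → fluorescent primer extension → HpaI digest (2 h, 37 C) → CE. Positive-direction fit vs DMSO.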

[6] = target: Nuclear receptor subfamily 4 group A member 2 (Homo sapiens) (UniProt P43354); test: ATG_NURR1_TRANS: Attagene TRANS-FACTORIAL HepG2 Assay for human Nuclear Receptor Related Protein 1 (NURR1) (AID 2282985); conditions: HepG2 Attagene TRANS reporter, mRNA readout
Method in brief: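 After 24 h chemical dosing, total RNA from transiently transfected HepG2 cells was reverse-transcribed and reporter cDNA PCR-amplified, FAM-labelled and analysed by capillary electrophoresis. Activity fitted in positive direction, DMSO as negative control.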

[7] = target: Transcriptional activator Myb (Homo sapiens) (UniProt P10242); test: ATG_Myb_CIS: Attagene CIS-FACTORIAL HepG2 Assay for human Myeloblastosis (Myb) Proto-Oncogene Transcription Factor (AID 2282986; active = hit-call score of the fitted dose curve at least 0.9, where 1 is the maximum; inactive = score below 0.9); conditions: HepG2 Attagene CIS-FACTORIAL Myb reporter transcription; actives raise or lower the signal
Method in brief: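 Steps: transfect HepG2 with cis-regulated reporter units; dose with chemical for 24 h; isolate RNA, reverse-transcribe, PCR-amplify and FAM-label reporter sequences; digest with HpaI; resolve by capillary electrophoresis. Activity fitted in both directions relative to DMSO.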

[8] = target: Hepatocyte nuclear factor 4-alpha (Homo sapiens) (UniProt P41235); test: ATG_HNF4a_TRANS: Attagene TRANS-FACTORIAL HepG2 Assay for human Hepatocyte Nuclear Factor 4 alpha (HNF4a) (AID 2282982); conditions: HepG2 HNF4a transactivation reporter, mRNA readout
Method in brief: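 Cells used were human HepG2, transiently carrying GAL4-UAS reporter units read out against exogenous NR-GAL4 chimeras. Reporter transcript levels after 24 h dosing were quantified by fluorescent RT-PCR and capillary electrophoresis.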

[9] = target: Glucocorticoid receptor (Homo sapiens) (UniProt P04150); test: ATG_GR_TRANS: Attagene TRANS-FACTORIAL HepG2 Assay for human Glucocorticoid Receptor (GR) (AID 2282978); conditions: HepG2 Attagene TRANS GR reporter, mRNA transcription;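 note: activators score as hits since higher reporter transcript over DMSO is fitted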
Method in brief: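 In this trans-factorial format, exogenous NR-GAL4 chimeric proteins in transfected HepG2 cells regulate GAL4-UAS reporter transcription. After 24 h treatment, reporter mRNA induction relative to DMSO is read by RT-PCR and capillary electrophoresis.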

Sequence of Oxysterols receptor LXR-beta (Homo sapiens) (P55055 whole entry, looked up, the tested form may be a part): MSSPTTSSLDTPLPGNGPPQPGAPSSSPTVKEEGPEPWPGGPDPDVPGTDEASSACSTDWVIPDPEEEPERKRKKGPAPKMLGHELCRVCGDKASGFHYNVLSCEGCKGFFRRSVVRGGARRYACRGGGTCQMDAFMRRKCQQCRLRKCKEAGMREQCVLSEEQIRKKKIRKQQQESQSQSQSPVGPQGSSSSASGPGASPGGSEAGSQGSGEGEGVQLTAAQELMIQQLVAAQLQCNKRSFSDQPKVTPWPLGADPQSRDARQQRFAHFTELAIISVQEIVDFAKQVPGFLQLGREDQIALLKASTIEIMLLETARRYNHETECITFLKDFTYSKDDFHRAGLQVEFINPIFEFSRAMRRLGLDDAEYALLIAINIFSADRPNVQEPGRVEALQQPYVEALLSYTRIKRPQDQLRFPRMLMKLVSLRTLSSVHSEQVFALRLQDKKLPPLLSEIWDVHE
Sequence of Glucocorticoid receptor (Homo sapiens) (P04150 whole entry, looked up, the tested form may be a part): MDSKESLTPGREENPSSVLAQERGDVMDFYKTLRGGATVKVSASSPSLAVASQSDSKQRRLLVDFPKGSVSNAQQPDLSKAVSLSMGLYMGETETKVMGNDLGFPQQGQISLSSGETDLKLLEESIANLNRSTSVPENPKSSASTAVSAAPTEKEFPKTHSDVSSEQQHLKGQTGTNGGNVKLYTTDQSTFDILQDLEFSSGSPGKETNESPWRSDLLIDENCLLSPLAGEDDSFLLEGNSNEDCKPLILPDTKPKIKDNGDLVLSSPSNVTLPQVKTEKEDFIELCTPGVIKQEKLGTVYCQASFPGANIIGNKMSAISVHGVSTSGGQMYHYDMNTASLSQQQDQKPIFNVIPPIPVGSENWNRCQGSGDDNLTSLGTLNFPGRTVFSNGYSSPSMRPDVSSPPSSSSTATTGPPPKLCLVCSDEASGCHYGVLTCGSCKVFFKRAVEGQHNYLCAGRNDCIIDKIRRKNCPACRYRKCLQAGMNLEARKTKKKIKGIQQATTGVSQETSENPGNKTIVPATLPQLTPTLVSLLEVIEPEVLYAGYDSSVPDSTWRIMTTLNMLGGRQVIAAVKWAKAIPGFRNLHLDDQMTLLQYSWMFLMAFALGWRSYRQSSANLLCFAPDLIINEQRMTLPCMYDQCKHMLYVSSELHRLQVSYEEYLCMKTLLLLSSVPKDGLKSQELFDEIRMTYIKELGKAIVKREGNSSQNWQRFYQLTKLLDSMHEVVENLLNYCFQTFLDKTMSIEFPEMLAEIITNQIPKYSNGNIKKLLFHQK
Sequence of Nuclear receptor subfamily 4 group A member 2 (Homo sapiens) (P43354 whole entry, looked up): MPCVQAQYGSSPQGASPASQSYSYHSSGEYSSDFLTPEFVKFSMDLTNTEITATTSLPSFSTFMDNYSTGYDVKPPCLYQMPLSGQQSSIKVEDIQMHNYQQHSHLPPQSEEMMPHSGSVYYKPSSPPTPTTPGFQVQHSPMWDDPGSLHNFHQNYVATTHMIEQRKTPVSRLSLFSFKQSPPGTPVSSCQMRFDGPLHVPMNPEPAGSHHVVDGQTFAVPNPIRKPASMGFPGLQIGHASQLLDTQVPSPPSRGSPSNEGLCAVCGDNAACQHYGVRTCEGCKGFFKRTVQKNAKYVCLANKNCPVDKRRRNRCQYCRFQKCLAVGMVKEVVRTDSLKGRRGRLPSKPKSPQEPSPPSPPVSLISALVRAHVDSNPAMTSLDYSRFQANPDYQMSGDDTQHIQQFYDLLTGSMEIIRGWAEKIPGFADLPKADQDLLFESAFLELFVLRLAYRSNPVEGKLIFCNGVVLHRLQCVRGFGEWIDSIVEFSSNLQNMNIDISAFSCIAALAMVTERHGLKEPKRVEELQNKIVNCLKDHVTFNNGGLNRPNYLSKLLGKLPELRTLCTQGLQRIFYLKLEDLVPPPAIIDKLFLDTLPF
Sequence of Bile acid receptor (Homo sapiens) (Q96RI1 whole entry, looked up, the tested form may be a part): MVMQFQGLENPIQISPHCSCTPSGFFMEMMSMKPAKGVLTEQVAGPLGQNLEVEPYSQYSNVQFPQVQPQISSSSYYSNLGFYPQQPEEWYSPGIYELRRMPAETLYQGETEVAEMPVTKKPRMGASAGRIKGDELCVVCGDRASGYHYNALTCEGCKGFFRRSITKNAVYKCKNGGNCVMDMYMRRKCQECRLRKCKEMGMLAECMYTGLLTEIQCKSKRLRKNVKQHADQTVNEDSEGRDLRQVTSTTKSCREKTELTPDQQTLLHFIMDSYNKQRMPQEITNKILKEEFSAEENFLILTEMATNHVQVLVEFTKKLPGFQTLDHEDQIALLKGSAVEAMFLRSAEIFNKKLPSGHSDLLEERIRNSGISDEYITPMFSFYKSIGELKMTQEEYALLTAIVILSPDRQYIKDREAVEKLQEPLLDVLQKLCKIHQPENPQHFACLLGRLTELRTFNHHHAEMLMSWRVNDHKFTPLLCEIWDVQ
Sequence of Oxysterols receptor LXR-alpha (Homo sapiens) (Q13133 whole entry, looked up, the tested form may be a part): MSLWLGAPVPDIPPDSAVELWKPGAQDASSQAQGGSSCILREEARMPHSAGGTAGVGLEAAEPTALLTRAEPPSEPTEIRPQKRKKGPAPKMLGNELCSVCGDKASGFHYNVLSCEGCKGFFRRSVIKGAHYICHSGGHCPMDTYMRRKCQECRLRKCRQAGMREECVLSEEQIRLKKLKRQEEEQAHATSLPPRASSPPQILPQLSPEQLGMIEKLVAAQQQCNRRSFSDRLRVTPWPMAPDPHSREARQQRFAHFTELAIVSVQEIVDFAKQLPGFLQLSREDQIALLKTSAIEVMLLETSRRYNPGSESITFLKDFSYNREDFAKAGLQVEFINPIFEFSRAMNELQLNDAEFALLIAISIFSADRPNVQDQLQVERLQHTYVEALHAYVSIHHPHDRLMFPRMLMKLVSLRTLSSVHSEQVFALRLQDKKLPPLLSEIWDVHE
Sequence of Transcriptional activator Myb (Homo sapiens) (P10242 whole entry, looked up): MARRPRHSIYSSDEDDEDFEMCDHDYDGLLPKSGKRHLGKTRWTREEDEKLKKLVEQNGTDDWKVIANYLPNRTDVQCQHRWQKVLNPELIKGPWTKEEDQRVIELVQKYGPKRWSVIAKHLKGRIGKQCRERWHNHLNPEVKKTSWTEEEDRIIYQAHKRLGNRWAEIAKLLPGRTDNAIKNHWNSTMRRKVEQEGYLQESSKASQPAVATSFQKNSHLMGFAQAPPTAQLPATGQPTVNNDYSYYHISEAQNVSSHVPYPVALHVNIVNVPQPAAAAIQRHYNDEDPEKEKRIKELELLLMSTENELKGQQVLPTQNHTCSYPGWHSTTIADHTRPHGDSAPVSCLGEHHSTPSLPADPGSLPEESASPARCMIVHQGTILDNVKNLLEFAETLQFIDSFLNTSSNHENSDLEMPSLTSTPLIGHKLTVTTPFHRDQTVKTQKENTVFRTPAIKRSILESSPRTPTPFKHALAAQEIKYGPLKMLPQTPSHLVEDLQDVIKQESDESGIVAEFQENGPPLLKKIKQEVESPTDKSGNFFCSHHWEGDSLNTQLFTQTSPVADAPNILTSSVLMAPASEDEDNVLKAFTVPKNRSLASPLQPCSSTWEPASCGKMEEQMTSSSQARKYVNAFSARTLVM
Sequence of Hepatocyte nuclear factor 4-alpha (Homo sapiens) (P41235 whole entry, looked up, the tested form may be a part): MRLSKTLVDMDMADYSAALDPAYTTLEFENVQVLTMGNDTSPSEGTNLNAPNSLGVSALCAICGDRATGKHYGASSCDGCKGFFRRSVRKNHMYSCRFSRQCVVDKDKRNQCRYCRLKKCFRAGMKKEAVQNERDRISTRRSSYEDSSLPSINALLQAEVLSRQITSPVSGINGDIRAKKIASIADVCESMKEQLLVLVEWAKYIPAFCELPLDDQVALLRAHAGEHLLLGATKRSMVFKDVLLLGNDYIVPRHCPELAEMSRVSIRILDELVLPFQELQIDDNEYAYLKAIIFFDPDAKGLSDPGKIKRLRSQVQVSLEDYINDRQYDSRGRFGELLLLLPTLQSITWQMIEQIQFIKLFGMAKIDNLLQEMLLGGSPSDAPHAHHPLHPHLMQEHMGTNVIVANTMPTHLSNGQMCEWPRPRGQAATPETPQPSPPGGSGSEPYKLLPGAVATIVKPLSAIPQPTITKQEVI

C#CC(O)CCC (stereo unspecified)
outcome [1]: inactive
outcome [2]: inactive
outcome [3]: inactive
outcome [4]: inactive
outcome [5]: inactive
outcome [6]: inactive
outcome [7]: inactive

O=C1C=CC(=O)N1c1ccccc1
outcome [8]: inactive
outcome [4]: inactive
outcome [5]: inactive
outcome [6]: inactive
outcome [7]: inactive

Nc1cccnc1N
outcome [1]: inactive
outcome [7]: inactive

OCCCCC(F)(F)C(F)(F)C(F)(F)C(F)(F)F
outcome [1]: inactive
outcome [8]: inactive
outcome [4]: inactive
outcome [5]: inactive
outcome [7]: inactive

NC(=O)C(F)(F)C(F)(F)C(F)(F)C(F)(F)C(N)=O
outcome [8]: inactive
outcome [4]: inactive
outcome [7]: inactive

CC(C)(C)C(=O)C1C(=O)c2ccccc2C1=O
outcome [1]: inactive
outcome [2]: inactive
outcome [3]: inactive
outcome [8]: inactive
outcome [4]: inactive
outcome [5]: inactive
outcome [6]: inactive
outcome [7]: inactive

CC1=CCC(=O)O1
outcome [1]: inactive
outcome [2]: inactive
outcome [3]: inactive
outcome [8]: inactive
outcome [4]: inactive
outcome [5]: inactive
outcome [6]: inactive
outcome [7]: inactive

N#CCCOCCC#N
outcome [1]: inactive
outcome [2]: inactive
outcome [3]: inactive
outcome [8]: inactive
outcome [4]: inactive
outcome [5]: inactive
outcome [7]: inactive

O=S(=O)(Cl)C(F)(F)C(F)(F)C(F)(F)C(F)(F)C(F)(F)C(F)(F)C(F)(F)C(F)(F)F
outcome [1]: inactive
outcome [2]: inactive
outcome [4]: inactive
outcome [5]: inactive
outcome [6]: inactive
outcome [7]: inactive

O=C(O)C(F)(F)C(F)(F)C(F)(F)C(=O)O
outcome [1]: inactive
outcome [3]: inactive
outcome [8]: inactive
outcome [4]: inactive
outcome [5]: inactive
outcome [7]: inactive

Brc1ccccn1
outcome [1]: inactive
outcome [3]: inactive
outcome [8]: inactive
outcome [4]: inactive
outcome [5]: inactive
outcome [6]: inactive
outcome [7]: inactive

N#Cc1ccccc1O
outcome [1]: inactive
outcome [2]: inactive
outcome [4]: inactive
outcome [6]: inactive
outcome [7]: inactive

OCC(F)(F)C(F)(F)C(F)(F)CO
outcome [9]: inactive
outcome [4]: inactive
outcome [6]: inactive
outcome [7]: inactive

O=C=Nc1cccc2c(N=C=O)cccc12
outcome [3]: inactive
outcome [7]: inactive

CCN(CC)c1ccc(C=O)cc1
outcome [1]: inactive
outcome [3]: inactive
outcome [8]: inactive
outcome [4]: inactive
outcome [7]: inactive

CC(O)C#CC(C)O (stereo unspecified)
outcome [1]: inactive
outcome [2]: inactive
AC50 [8]: 151 µM (active)
outcome [4]: inactive
outcome [5]: inactive
outcome [6]: inactive
outcome [7]: inactive

CC1=CC2C3C=CC(C3)C2C1C (stereo unspecified)
outcome [1]: inactive
outcome [2]: inactive
outcome [4]: inactive
outcome [6]: inactive
outcome [7]: inactive

CCn1c2ccccc2c2ccccc21
outcome [1]: inactive
outcome [8]: inactive
outcome [4]: inactive
outcome [5]: inactive
outcome [6]: inactive
outcome [7]: inactive

CN(N=O)C(=O)N[C@@H]1[C@@H](O)[C@H](O)[C@@H](CO)O[C@@H]1O
outcome [1]: inactive
outcome [8]: inactive
outcome [4]: inactive
outcome [5]: inactive
outcome [7]: inactive

CCN(CCO)S(=O)(=O)C(F)(F)C(F)(F)C(F)(F)C(F)(F)C(F)(F)C(F)(F)C(F)(F)C(F)(F)F
outcome [1]: inactive
outcome [2]: inactive
outcome [3]: inactive
outcome [4]: inactive
outcome [5]: inactive
outcome [6]: inactive
outcome [7]: inactive

CC(C)Nc1ccc(NC(C)C)c2c1C(=O)c1ccccc1C2=O
outcome [9]: inactive
outcome [4]: inactive
outcome [6]: inactive
outcome [7]: inactive

O=C(F)C1(F)C(F)(F)C(F)(F)C(F)(F)C(F)(F)C1(F)F
outcome [1]: inactive
outcome [2]: inactive
outcome [3]: inactive
outcome [5]: inactive
outcome [6]: inactive
outcome [7]: inactive

Cc1ccc(S(=O)(=O)C(I)I)cc1
outcome [8]: inactive
outcome [4]: inactive
outcome [5]: inactive
outcome [6]: inactive
AC50 [7]: 17.4 µM (active)

CC(C)OC=O
outcome [9]: inactive
outcome [4]: inactive
outcome [6]: inactive
outcome [7]: inactive

CCCCOC(=O)[C@H](C)O
outcome [8]: inactive
outcome [5]: inactive
outcome [6]: inactive
outcome [7]: inactive

CC(C)OC(=O)COc1ccc(Cl)cc1Cl
outcome [8]: inactive
outcome [5]: inactive
outcome [6]: inactive
outcome [7]: inactive

CC(C)(C)c1cc(CCC(=O)OCC(COC(=O)CCc2cc(C(C)(C)C)c(O)c(C(C)(C)C)c2)(COC(=O)CCc2cc(C(C)(C)C)c(O)c(C(C)(C)C)c2)COC(=O)CCc2cc(C(C)(C)C)c(O)c(C(C)(C)C)c2)cc(C(C)(C)C)c1O
outcome [3]: inactive
outcome [8]: inactive
outcome [4]: inactive
outcome [6]: inactive
outcome [7]: inactive

O=C=NCc1cccc(CN=C=O)c1
outcome [2]: inactive
outcome [3]: inactive
outcome [8]: inactive
outcome [4]: inactive
outcome [6]: inactive
outcome [7]: inactive

O=C1c2c(O)ccc(Nc3ccc(CCO)cc3)c2C(=O)c2c([N+](=O)[O-])ccc(O)c21
outcome [1]: inactive
outcome [2]: inactive
outcome [3]: inactive
outcome [8]: inactive
outcome [4]: inactive
outcome [5]: inactive
AC50 [6]: 30.4 µM (active)
outcome [7]: inactive
